The values that follow come from PubChem BioAssay.

Molecules are shown by their SMILES. The source made the active and inactive calls. Unless noted, no rule for the calls is given here.

Experiment [1] is described as follows: compound effects on lung adenocarcinoma cell viability – A549, calcein-AM fluorescence, 48 h, basal, profiling panel (AID 1162). Also: test concentration not given here. The note with it: higher = more signal.
The nature of experiment [2]: compound effects on differentiated 3T3-L1 adipocyte viability – cell-based, 3T3-L1 adipocytes, calcein-AM fluorescence, 48 h, basal, profiling panel (AID 1163). Also: test concentration not given here. To be noted: 3T3-L1 adipocytes viability, higher = more signal.
Experiment [3] in a line: compound effects on hepatocellular carcinoma cell viability – HepG2, calcein-AM fluorescence, 48 h, basal, profiling panel (AID 1164). Also: test concentration not given here. The note with it: higher = more signal.
Experiment [4] in a line: compound effects on multiple myeloma cell viability – MM1S, calcein-AM fluorescence, 48 h, basal, profiling panel (AID 1165).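 Also: viability of MM1S multiple myeloma cells under basal unstimulated conditions; test concentration not given here.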 The note with it: higher = more signal.
A short description of experiment [5]: calcein-AM signal in unstimulated myeloma cells – cell-based, calcein-AM fluorescence, 48 h, PK04 Diversity Set, profiling panel (AID 1166).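 Also: cells grown under basal conditions without added stimulus; test concentration not given here.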 To be noted: RPMI8226 myeloma viability, higher = more signal.
Experiment [6] in a line: JC-1 mitochondrial signal, unstimulated HepG2 cells – cell-based, JC-1 fluorescence, 24 h, 100 nL compound, profiling panel (AID 1167). Also: test concentration not given here. The note with it: HepG2 mitochondrial potential, higher = more signal.
Experiment [7] in a line: JC-1 mitochondrial signal, unstimulated adipocytes – cell-based, JC-1 fluorescence, 3T3-L1 adipocytes, 24 h, 100 nL compound, profiling panel (AID 1168). Also: test concentration not given here. To be noted: JC-1 mitochondrial fluorescence, higher = more signal, called active from +8 up or from −8 down.
Experiment [8] in a line: JC-1 mitochondrial signal, unstimulated myeloma cells – cell-based, JC-1 fluorescence, RPMI8226, 24 h, 100 nL compound, profiling panel (AID 1169). Also: test concentration not given here. To be noted: JC-1 mitochondrial potential fluorescence, higher = more signal.
Experiment [9] in a line: JC-1 mitochondrial signal, unstimulated MM1S myeloma – cell-based, JC-1 fluorescence, 24 h, 100 nL compound, profiling panel (AID 1170). Also: test concentration not given here. The note with it: MM1S mitochondrial potential, higher = more signal.
Experiment [10] is described as follows: resazurin metabolic signal in A549 cells – cell-based, resazurin fluorescence, 24 h, PK04 Diversity Set, profiling panel (AID 1171). Also: test concentration not given here. The note with it: A549 viability, higher = more signal, called active from +8 up or from −8 down. For orientation: Alamar Blue is a resazurin reagent that responds to reducing activity.
Experiment [11] in a line: resazurin metabolic signal in HepG2 cells – cell-based, resazurin fluorescence, 24 h, PK04 Diversity Set, profiling panel (AID 1172). Also: test concentration not given here. The note with it: HepG2 viability, higher = more signal.
The nature of experiment [12]: budding yeast growth changes without added modifier – OD600, strain BY4716, 24 h, basal condition, primary screen (AID 1173). The note with it: S. cerevisiae BY4716 growth, OD600, 24 h; higher = more signal, called active from +8 up or from −8 down.
The nature of experiment [13]: viability profiling in MM1S myeloma cells – cell-based, resazurin fluorescence, basal, 24 h, PK04 Diversity Set, profiling panel (AID 1174). Also: test concentration not given here. To be noted: higher = more signal, called active from +8 up or from −8 down.
Experiment [14] has as its target Dihydroorotate dehydrogenase (quinone), mitochondrial (Plasmodium falciparum (isolate 3D7)) (UniProt Q08210). Kind of experiment: inhibition of P. falciparum DHODH – biochemical, C-terminal His tag, absorbance 600 nm, primary screen (AID 1175).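 Also: recombinant parasite enzyme with a five histidine tag at its C terminus; test concentration not given here.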 The note with it: PfDHODH enzyme, DCIP absorbance 600 nm; higher = more signal, called active from +8 up or from −8 down.
Experiment [15] is described as follows: inhibition of PAO1 biofilm formation – strain PAO1, LB-PBS medium, absorbance 600 nm, primary screen (AID 1176). Also: test concentration not given here. To be noted: P. aeruginosa PAO1 growth/biofilm, A600, 12 h; higher = more signal.
A short description of experiment [16]: growth modulation of vineyard yeast isolate – strain RM11-1a, OD600, basal, 24 h, primary screen (AID 1177).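 Also: cultures grown under basal conditions with no added stressor; test concentration not given here.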 The note with it: S. cerevisiae RM11-1a growth, OD600, 24 h; higher = more signal, called active from +8 up or from −8 down.
Experiment [17] is described as follows: growth of efflux-deficient E. coli DRC39 – strain DRC39, OD650, 24 h, E. coli filamentation inducers, primary screen (AID 1178).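 Also: growth measured as culture turbidity by optical density at 650 nm; test concentration not given here.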 The note with it: E. coli DRC39 acrAB, higher = more signal, called active from +8 up or from −8 down.
A short description of experiment [18]: growth of efflux-deficient E. coli DRC39 – strain DRC39, OD650, 48 h, E. coli filamentation inducers, primary screen (AID 1179).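 Also: screen aims at cell division blockers that make cells filament.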 The note with it: E. coli DRC39 delta-acrAB growth, higher = more signal, called active from +8 up or from −8 down.
Experiment [19] can be described thus: viability profiling in RPMI8226 myeloma cells – cell-based, resazurin fluorescence, basal, 24 h, PK04 Diversity Set, profiling panel (AID 1180).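 Also: RPMI8826 multiple myeloma cell line at 5000 cells per well; test concentration not given here.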 The note with it: higher = more signal.
Experiment [20] addresses E3 ubiquitin-protein ligase XIAP (Homo sapiens) (UniProt P98170). Kind of experiment: small molecules binding XIAP protein – biophysical, small-molecule microarray, fluorescence 635 nm, primary screen (AID 1181).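 Also: score merges 667 nm emission and signal to noise over triplicate slides.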 To be noted: higher = more signal.

Chain of E3 ubiquitin-protein ligase XIAP (Homo sapiens) (P98170 whole entry, looked up): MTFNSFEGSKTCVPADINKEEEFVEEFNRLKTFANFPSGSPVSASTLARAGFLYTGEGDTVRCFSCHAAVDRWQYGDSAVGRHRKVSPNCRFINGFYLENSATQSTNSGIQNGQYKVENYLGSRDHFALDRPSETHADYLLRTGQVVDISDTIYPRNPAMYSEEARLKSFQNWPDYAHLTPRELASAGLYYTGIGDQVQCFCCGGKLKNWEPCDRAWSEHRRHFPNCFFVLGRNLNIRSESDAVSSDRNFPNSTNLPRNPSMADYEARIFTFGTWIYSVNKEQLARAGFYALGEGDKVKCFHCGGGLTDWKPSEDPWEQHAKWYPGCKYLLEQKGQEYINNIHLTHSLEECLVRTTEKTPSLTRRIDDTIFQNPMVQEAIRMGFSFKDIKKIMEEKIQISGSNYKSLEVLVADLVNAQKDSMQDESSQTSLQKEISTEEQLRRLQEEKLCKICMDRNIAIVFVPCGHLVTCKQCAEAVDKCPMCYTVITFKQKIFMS
Chain of Dihydroorotate dehydrogenase (quinone), mitochondrial (Plasmodium falciparum (isolate 3D7)) (Q08210 whole entry, looked up): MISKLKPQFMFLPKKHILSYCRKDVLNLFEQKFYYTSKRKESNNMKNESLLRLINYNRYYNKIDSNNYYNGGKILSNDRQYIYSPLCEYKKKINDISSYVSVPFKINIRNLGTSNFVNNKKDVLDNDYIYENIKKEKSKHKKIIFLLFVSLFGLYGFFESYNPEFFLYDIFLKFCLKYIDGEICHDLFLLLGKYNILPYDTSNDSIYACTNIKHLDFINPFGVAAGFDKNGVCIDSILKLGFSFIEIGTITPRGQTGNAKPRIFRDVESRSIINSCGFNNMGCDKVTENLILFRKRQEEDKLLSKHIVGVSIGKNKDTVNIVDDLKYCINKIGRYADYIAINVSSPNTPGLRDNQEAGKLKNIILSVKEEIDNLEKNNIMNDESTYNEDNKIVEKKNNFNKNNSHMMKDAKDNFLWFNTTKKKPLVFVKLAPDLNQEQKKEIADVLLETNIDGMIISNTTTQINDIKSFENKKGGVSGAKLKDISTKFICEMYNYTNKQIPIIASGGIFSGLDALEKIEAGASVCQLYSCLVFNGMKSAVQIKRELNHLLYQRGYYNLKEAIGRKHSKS

With `CC1CC/C=C\[C@H]2OC34C=CCN(Cc5ccccc5)C(=O)[C@H]3N(CCCCCO)C(=O)[C@@H]4C2C(=O)O1` (stereo not given in full), the z-score in [1] was 0.482; in [2], 0.449; in [3] it was -0.069; in [4] it was 1.51; in experiment [5], 0.599; in [6], 0.647. Also, the z-score in experiment [7] was -0.478 (inactive); in [8] it was -0.514; in [9], 1.12; in [10] it was 0.374 (inactive); in experiment [11], -0.0371; in experiment [12], -0.308 (inactive). Besides, the z-score in [13] was 0.521 (inactive); in experiment [15], -0.565 (inactive); in experiment [16] it was 0.0882 (inactive); in experiment [17], 0.443 (inactive); in experiment [18] it was 0.667 (inactive); in [19] it was 0.461. For the same compound, the composite z-score in experiment [14] is -0.419 (inactive); in [20], -0.0062.
Turning to `C[C@]1(C(=O)NCc2ccccc2)c2ccccc2C(=O)N(Cc2ccc(OC(F)(F)F)cc2)[C@H]1c1ccc(CO)cc1`, the z-score in experiment [1] is 1.84; in experiment [2] it was 1.12; in [3] it was 1; in experiment [4], 0.318; in [5], 0.346; in experiment [6] it was 3.56. Besides, the z-score in experiment [7] is 0.777 (inactive); in [8], -0.584; in [9], -0.0466; in experiment [10], 1.46 (inactive); in experiment [11] it was 0.333; in [12], -1.51 (inactive). Also, the z-score in experiment [13] is 1.51 (inactive); in [15], 0.609 (inactive); in [16] it was -0.593 (inactive); in experiment [17] it was 1 (inactive); in experiment [18], 0.806 (inactive); in experiment [19], 1.19. The composite z-score in experiment [14] was -0.482 (inactive); in experiment [20], -0.0872.
On to `COCCOC(=O)N1C(=O)[C@@]2(c3cc(C#CC4=CCCCC4)ccc31)[C@H](C(=O)NC[C@H](O)c1ccccc1)[C@H]1C(=O)O[C@H](c3ccccc3)[C@H](c3ccccc3)N1[C@@H]2c1ccc(O)cc1`, for which the z-score in [1] is -0.144; in [2] it was 1.3; in experiment [3], -0.34; in [4], -2.81; in [5], -3.45; in experiment [6], -2.71. In addition, the z-score in [7] is 1.35 (inactive); in experiment [8], -0.657; in [9] it was 0.0116; in [10], -1.09 (inactive); in [11], -0.789; in [12] it was -0.571 (inactive). In addition, the z-score in experiment [13] is -0.925 (inactive); in experiment [15], 1.01 (inactive); in [16], 1.55 (inactive); in [17], -0.237 (inactive); in experiment [18], 0.174 (inactive); in [19], -1.73. Besides, the composite z-score is 0.409 (inactive) in experiment [14] and -0.02 in [20].
As to `Cc1ccccc1C(O)C1C=CC2C(=O)N(C)C(=O)C2N1N1CCCCC1` (stereo not given), the z-score in experiment [1] is -0.578; in experiment [2], -1.18; in experiment [3] it was -0.979; in [4] it was -0.587; in [5], -0.436; in [6], -1.64. For the same compound, the z-score in [7] is -1.01 (inactive); in [8], 0.207; in experiment [9], 0.201; in experiment [10] it was -0.464 (inactive); in experiment [11], -0.424; in experiment [12] it was 0.492 (inactive). Further, the z-score in experiment [13] is -1.24 (inactive); in experiment [15] it was 0.723 (inactive); in experiment [16] it was -0.252 (inactive); in experiment [17] it was -0.751 (inactive); in experiment [18] it was -0.495 (inactive); in [19], -1.64. In addition, the composite z-score was -0.318 (inactive) in experiment [14] and 0.124 in experiment [20].
As for `[N-]=[N+]=NCc1ccccc1C[C@]1(C(=O)O)N=C(c2ccc(OCCCO)cc2)O[C@H]1c1ccccc1`, the z-score in experiment [1] is -0.755; in experiment [2], -0.4; in [3], -0.509; in experiment [4] it was -1.19; in experiment [5], -0.388; in [6] it was -1.62. Also, the z-score in experiment [7] is 0.336 (inactive); in [8], -0.179; in experiment [9], 0.181; in [10] it was 0.0055 (inactive); in [11], 0.922; in experiment [12] it was -2.17 (inactive). Also, the z-score in experiment [13] is 0.111 (inactive); in experiment [15], 0.755 (inactive); in experiment [16], -0.923 (inactive); in [17] it was -0.168 (inactive); in experiment [18] it was -0.429 (inactive); in experiment [19], 0.525. The composite z-score in [14] was 0.732 (inactive); in [20] it was -0.0482.
Take `COCC(=C=CC[C@@H](O)c1ccc(CO)o1)CCO`: the z-score was 2.82 in experiment [1]; 1.72 in [2]; 0.783 in experiment [3]; 0.178 in experiment [4]; 1.94 in experiment [5]; 0.281 in experiment [6]. The z-score in experiment [7] was -0.24 (inactive); in experiment [8], 0.824; in [9] it was -1.08; in [10], 0.559 (inactive); in experiment [11], 0.59; in experiment [12], -3.07 (inactive). Also, the z-score in experiment [13] is 0.698 (inactive); in experiment [15], 0.862 (inactive); in experiment [16], -3.85 (inactive); in experiment [17] it was 1.13 (inactive); in [18] it was 1.1 (inactive); in [19], 0.529. Moreover, the figures for the composite z-score in experiment [14] and in experiment [20] were -9.96 (active) and 0.116, respectively.
For the compound `Cc1ccc(S[C@]2(C(=O)NC3CC3)CC(=O)N(Cc3ccccc3)[C@@H]2c2ccc(CO)cc2)cc1`, the z-score is 1.29 in experiment [1]; -0.119 in experiment [2]; -0.12 in experiment [3]; -0.0947 in experiment [4]; 0.181 in [5]; -0.439 in experiment [6]. The z-score was -0.199 (inactive) in experiment [7]; 1.07 in [8]; -0.452 in experiment [9]; 0.846 (inactive) in experiment [10]; -0.177 in [11]; -1.71 (inactive) in experiment [12]. In addition, the z-score in [13] was 0.262 (inactive); in [15] it was 0.196 (inactive); in experiment [16] it was -0.5 (inactive); in experiment [17] it was 0.354 (inactive); in experiment [18], -0.255 (inactive); in [19], 0.35. Also, the composite z-score in experiment [14] was -0.867 (inactive); in [20], 0.0424.
For `N[C@@H](Cc1ccccc1)Cn1cc(-c2ccccc2)nn1`, the z-score in experiment [1] was -0.192; in experiment [2] it was -0.711; in [3], -0.0622; in [4] it was -1.57; in experiment [5], -0.0672; in [6], 1.18. For the same compound, the z-score in experiment [7] is 0.399 (inactive); in [8], -0.515; in experiment [9], 0.137; in experiment [10], 0.837 (inactive); in experiment [11], -0.473; in [12], -2.26 (inactive). Moreover, the z-score is -0.29 (inactive) in [13]; 0.444 (inactive) in [15]; -0.519 (inactive) in [16]; 0.405 (inactive) in [17]; -0.679 (inactive) in experiment [18]; -0.587 in experiment [19]. Also, the composite z-score is 1.11 (inactive) in experiment [14] and -0.377 in [20].
On to `CCCCCN1CC=CC23O[C@@H]4C=CCOC(=O)[C@@H]4[C@H]2C(=O)N(CCCO)[C@@H]3C1=O` (stereo not given in full), for which the z-score in [1] was -0.279; in experiment [2] it was 2.21; in experiment [3] it was -0.721; in experiment [4], 0.364; in experiment [5] it was -0.0478; in experiment [6], -1.29. For the same compound, the z-score is -0.883 (inactive) in experiment [7]; -0.022 in experiment [8]; 0.208 in [9]; -0.15 (inactive) in experiment [10]; 0.22 in experiment [11]; -0.988 (inactive) in experiment [12]. The z-score was 0.806 (inactive) in experiment [13]; 0.0837 (inactive) in experiment [15]; -0.0379 (inactive) in experiment [16]; -0.625 (inactive) in experiment [17]; 0.244 (inactive) in [18]; 0.217 in experiment [19]. The composite z-score in experiment [14] is -1.67 (inactive); in experiment [20], -0.0988.
